ChEMBL document CHEMBL1201862, “PubChem BioAssay data set” (2004)
The whole screen tested about 310,000 compounds, of which about 17,000 (5.5%) were called active. Another 11% or so got no clear call; they are omitted. The rule behind the calls is not given here. The entries come from a sample that favours actives as a whole.

biological target: T1, Nuclear receptor ROR-gamma (Mus musculus) (UniProt P51450); assay: qHTS for inhibitors of ROR gamma transcriptional activity.; format: functional
T1 sequence (whole entry): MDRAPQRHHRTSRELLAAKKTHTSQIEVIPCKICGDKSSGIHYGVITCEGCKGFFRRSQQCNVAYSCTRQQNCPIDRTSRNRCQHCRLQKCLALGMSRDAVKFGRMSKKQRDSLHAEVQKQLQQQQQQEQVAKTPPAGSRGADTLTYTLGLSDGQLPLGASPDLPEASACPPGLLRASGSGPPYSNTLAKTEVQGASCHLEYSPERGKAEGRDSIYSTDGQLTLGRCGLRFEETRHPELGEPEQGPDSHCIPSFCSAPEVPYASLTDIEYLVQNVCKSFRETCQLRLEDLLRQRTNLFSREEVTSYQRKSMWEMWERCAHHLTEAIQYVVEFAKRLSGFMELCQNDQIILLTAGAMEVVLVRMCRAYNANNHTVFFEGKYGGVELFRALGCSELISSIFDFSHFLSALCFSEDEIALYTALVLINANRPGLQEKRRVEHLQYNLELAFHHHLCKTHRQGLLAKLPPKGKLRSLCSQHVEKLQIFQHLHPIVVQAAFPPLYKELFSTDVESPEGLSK

Potency, active:
COc1ccccc1/C=C/C(=O)c1cccs1 25.1 µM
O=C(/C=C/c1ccc(Cl)cc1)c1cccs1 15.8 µM
c1ccc(-n2ncc3c(NCc4cccnc4)ncnc32)cc1 501 µM
